# Records with an inconclusive call do not appear. Entries that show only a call come without a potency. Active and inactive are the calls of the source. Calls come from the whole dose curve; as a rule, active = well fitted inhibition curve with a large enough effect; inconclusive = small, poorly fitted or top-dose-only effect; inactive = no such curve, though single readings can be large or run the other way.
# Molecular target: N-terminal Xaa-Pro-Lys N-methyltransferase 1 (Homo sapiens) (UniProt Q9BV86)
# Sequence (Q9BV86 whole entry, looked up): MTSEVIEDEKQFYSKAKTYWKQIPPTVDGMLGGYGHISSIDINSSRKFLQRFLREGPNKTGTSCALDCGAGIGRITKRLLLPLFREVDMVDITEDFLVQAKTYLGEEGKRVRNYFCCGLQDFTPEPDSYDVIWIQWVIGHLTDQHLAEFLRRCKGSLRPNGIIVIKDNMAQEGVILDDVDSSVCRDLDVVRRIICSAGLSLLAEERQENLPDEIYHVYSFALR
# Assay: qHTS Assay for Inhibitors of N-terminal methyltransferase 1 (NTMT1): LOPAC validation of the NTMT1 SAHH-coupled ThioGlo3 Assay (AID 1347143);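 note: SAH from peptide methylation measured as thiol fluorescence via SAHH coupling and ThioGlo3; nearly all actives have a fitted effect of over 70% in size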
# Details: recombinant NTMT1, SAHH-coupled ThioGlo3 fluorescence; series mostly up to 114 µM
# Summary of the method: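 NTMT1 125nM + cpds (various conc.), 1 min RT; add SAM 100uM/SAHH 10uM/ThioGlo3 15uM (addition mix). SAHH-coupled thiol detection, Ex340/Em450, t0 and 30 min RT; signal normalized to background. LOPAC 1280-cpd pilot.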
# Potency is the fitted concentration of half-maximal effect.
row,SMILES,Potency
1,CN[C@H](CC(C)C)C(=O)N[C@H]1C(=O)N[C@@H](CC(N)=O)C(=O)N[C@H]2C(=O)N[C@H]3C(=O)N[C@H](C(=O)N[C@H](C(=O)O)c4cc(O)cc(O)c4-c4cc3ccc4O)[C@H](O)c3ccc(c(Cl)c3)Oc3cc2cc(c3O[C@@H]2O[C@H](CO)[C@@H](O)[C@H](O)[C@H]2O[C@H]2C[C@](C)(N)[C@H](O)[C@H](C)O2)Oc2ccc(cc2Cl)[C@H]1O,inactive
2,CC(C)Cc1ccc([C@H](C)C(=O)O)cc1,inactive
3,Cn1ncc(S(=O)(=O)Cc2ccccc2)c(Br)c1=O,44.7 µM (active)
4,CC(=O)N[C@H](C(=O)O)C(C)(C)SN=O,inactive
5,CC[C@H]1OC(=O)[C@H](C)[C@@H](O[C@H]2C[C@@](C)(OC)[C@@H](O)[C@H](C)O2)[C@H](C)[C@@H](O[C@@H]2O[C@H](C)C[C@H](NC)[C@H]2O)[C@](C)(O)C[C@@H](C)CN(C)[C@H](C)[C@@H](O)[C@]1(C)O,inactive
6,Cc1cc(NC2CCCCC2)nc(-n2nc(C)cc2C)n1,inactive
7,N#C/C(=C\c1ccc(O)c(O)c1)C(=O)c1ccc(O)c(O)c1,31.6 µM (active)
8,C=CC(N)CCC(=O)O (stereo not drawn),inactive
9,Cc1cn([C@H]2CC(N=[N+]=[N-])[C@@H](CO)O2)c(=O)[nH]c1=O (stereo partly drawn),inactive
10,Oc1cc(O)cc(/C=C/c2ccc(O)c(O)c2)c1,35.5 µM (active)
11,CC(C)c1cccc(C(C)C)c1N1C(=O)c2ccc(O)cc2C1=O,inactive
12,COCCOc1cc2ncnc(Cl)c2cc1OCCOC,inactive
13,CN1C2CCC1CC(OC(=O)C(O)c1ccccc1)C2 (stereo not drawn),inactive
14,O=C(/C=C/c1ccc(O)cc1)c1ccc(O)cc1O,44.7 µM (active)
15,S=C(S)OC1CC2CC1C1CCCC21 (stereo not drawn),inactive
16,CC(C)(C)c1ccc(S(=O)(=O)/C=C/C#N)cc1,4.47 µM (active)
17,CN1C2CC(OC(=O)[C@H](CO)c3ccccc3)CC1C1OC12 (stereo partly drawn),inactive
18,NCCCS(=O)(=O)O,inactive
19,COC1=C(OC)C(=O)c2ccccc2C1=O,inactive

row,SMILES,Potency
1,CN(C)CCC(c1ccc(Cl)cc1)c1ccccn1 (stereo not drawn),inactive
2,Nc1nc2c(ncn2[C@@H]2O[C@H](CO)[C@@H](O)[C@@H]2O)c(=O)[nH]1,inactive
3,O=C(/C=C/c1ccc(O)c(O)c1)OCCc1ccccc1,35.5 µM (active)
4,CN(C)C(N)=NCCC[C@H](N)C(=O)O,inactive
5,N#C/C(=C\c1ccc(-c2cc(Cl)ccc2Cl)o1)C(=O)Nc1cccc2ncccc12,56.2 µM (active)
6,CC1(C)CCC=[N+]1[O-],inactive
7,CO[C@H]1O[C@@H]2O[C@]3(C)CC[C@@H]4[C@@H](C)CC[C@H]([C@H]1C)[C@]24OO3,inactive
8,O=C1NCc2c1c1c3ccccc3[nH]c1c1[nH]c3ccccc3c21,79.4 µM (active)
9,CN1CCc2cccc3c2C1Cc1ccc(O)c(O)c1-3 (stereo not drawn),20 µM (active)
10,OCC1O[C@H](O)C(Cl)C(O)C1O (stereo partly drawn),inactive
11,NCCSSCCN,inactive
12,O=C(CCc1ccncc1)NNC(=O)N1Cc2ccccc2Oc2ccc(Cl)cc21,inactive
13,NC(CCCP(=O)(O)O)C(=O)O (stereo not drawn),inactive
14,NCCCCCCCCCCN,inactive
15,CCOC(=O)C1=C(C)NC(C)=C(C(=O)OCC)C1c1c(F)c(F)c(F)c(F)c1F,79.4 µM (active)
16,CC[C@H]1OC(=O)[C@H](C)C(O[C@H]2C[C@@](C)(OC)[C@@H](O)[C@H](C)O2)[C@H](C)[C@@H](OC2O[C@H](C)C[C@H](N(C)C)[C@H]2O)[C@](C)(O)C[C@@H](C)CN(C)[C@H](C)[C@@H](O)[C@]1(C)O (stereo partly drawn),inactive
17,Cn1c(=O)c(-c2c(Cl)cccc2Cl)cc2cnc(Nc3ccc(N4CCOCC4)cc3)nc21,56.2 µM (active)
18,CCOC(=O)N1CCN(/[N+]([O-])=N/Oc2ccc([N+](=O)[O-])cc2[N+](=O)[O-])CC1,28.2 µM (active)
19,Nc1nc(OCC2CCCCC2)c2[nH]cnc2n1,inactive

# From PubChem BioAssay (NCATS)
